Experimental findings from PubChem BioAssay are described below.

The source made the active and inactive calls.

Test [1] relates to PRMT1 (protein arginine N-methyltransferase 1). Nature of the test: PRMT1 binders on small-molecule microarrays, primary screen, biochemical, small-molecule microarray, 635 nm fluorescence (AID 1088).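 Note: binding of Prmt1 protein to compounds spotted on small-molecule microarray slides.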 To be noted: small-molecule microarray binding, higher = more signal.
Test [2] is described as follows: yeast growth modulation, basal conditions, primary screen, YJM789 clinical isolate, OD600, 24 h (AID 1089).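 Note: growth of clinical yeast isolate S. cerevisiae YJM 789 seeded 1000 cells per well; test concentration not given here.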 To be noted: S. cerevisiae YJM789 growth, higher = more signal, called active from +8 up or from −8 down.
A short description of test [3]: fission yeast growth modulation, primary screen, strain 972, OD600, 24 h, no modulator (AID 1090).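 Note: basal condition with compound alone and no growth modifier present; test concentration not given here.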 To be noted: S. pombe 972 growth, higher = more signal, called active from +8 up or from −8 down.
A short description of test [4]: S. cerevisiae growth modulation with rapamycin, primary screen, strain BY4716, OD600, 96 h (AID 1091). Note: test concentration not given here. To be noted: higher = more signal, called active from +8 up or from −8 down.
The target in test [5] is Torsin-1A-interacting protein 2 (Homo sapiens) (UniProt Q8NFQ8). Briefly: LULL1 binders on small-molecule microarray, primary screen, cell lysate, human LULL1 lysate, 635/667 nm fluorescence (AID 1092).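 Note: probe is lysate of COS7 cells overexpressing human LULL1; score merges per-feature 667 nm fluorescence with signal-to-noise.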 To be noted: hLULL1 lysate binding, 635 nm fluorescence, higher = more signal.
Test [6] in a line: E. coli growth modulation, two-sided OD650, primary screen, E. coli filamentation project, strain DRC41, 24 h (AID 1093).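 Note: MC1000 strain lacking acrAB efflux and sulA so SOS filamentation is blocked; test concentration not given here.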 The following applies: OD650, 24 h, higher = more signal, called active from +8 up or from −8 down.
Test [7] is described as follows: small-molecule microarray binders of probe aLefty2, primary screen, biochemical, biotinylated probe, 635/667 nm fluorescence (AID 1094).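 Note: score merges spot fluorescence near 667 nm with spot signal-to-noise ratio.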 The following applies: higher = more signal.
The test system of test [8] is Noggin (protein binding on small-molecule microarray). Nature of the test: Noggin binders on small-molecule microarray, primary screen, biochemical, 635/667 nm fluorescence (AID 1095).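 Note: score merges 667 nm feature fluorescence with signal to noise over triplicate slides.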 The following applies: 635 nm fluorescence, higher = more signal.
Test [9] concerns the target Neurogenic locus notch homolog protein 3 (Homo sapiens) (UniProt Q9UM47). Nature of the test: NOTCH3 binders on small-molecule microarray, primary screen, biochemical, 635/667 nm fluorescence (AID 1096). The following applies: NOTCH3 binding, 635 nm fluorescence, higher = more signal.
Test [10] in a line: small-molecule microarray binders of probe aEGFR, primary screen, biochemical, biotinylated probe, 635/667 nm fluorescence (AID 1097).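 Note: probe is a biotinylated anti-EGFR antibody binding compounds printed on slides; score combines fluorescence near 667 nm and signal to noise of each spot.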 To be noted: higher = more signal.
Test [11] relates to Plasmodium falciparum Sir2 (PF13_0152, Sir2A). Nature of the test: pfSir2 binders on small-molecule microarrays, primary screen, biochemical, small-molecule microarray, 635 nm fluorescence (AID 1098).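 Note: score merges spot fluorescence intensity with its signal-to-noise ratio.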 The following applies: small-molecule microarray binding, fluorescence 635 nm; higher = more signal.
The nature of test [12]: small-molecule microarray binders of probe aDKK1, primary screen, biochemical, biotinylated probe, 635/667 nm fluorescence (AID 1099).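 Note: score merges 667nm spot fluorescence with signal to noise across triplicate slides; reference of the scale not given here.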 The following applies: higher = more signal.
Test [13] is described as follows: small-molecule microarray binders of probe aCHRDL2, primary screen, biochemical, biotinylated probe, 635/667 nm fluorescence (AID 1100). To be noted: higher = more signal.
Test [14] in a line: splicing luciferase reporter signal modulators, primary screen, spliceosome inhibition project, cell-based, HEK293, splice +/- reporter (AID 1101).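 Note: HEK293 cells carrying a splicing-competent luciferase reporter gene; test concentration not given here.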 The following applies: luminescence, 24 h, higher = more signal, called active from +8 up or from −8 down. In general terms: Reporter assays use an easily measured gene product as a stand-in for the process of interest.
In test [15] the target is Fibroblast growth factor 10 (Homo sapiens) (UniProt O15520). Nature of the test: FGF10 binders on small-molecule microarrays, primary screen, biochemical, small-molecule microarray, 635 nm fluorescence (AID 1102). The following applies: FGF10 binding, fluorescence 635 nm, higher = more signal.
For test [16], the system named is glycogen synthase kinase-3 (GSK3A per assay name; protocol says GSK3B). Nature of the test: GSK3 binders on small-molecule microarrays, primary screen, biochemical, small-molecule microarray, 635 nm fluorescence, GSK3A (AID 1103). Note: the record names both GSK3A and GSK3B. The following applies: small-molecule microarray binding, fluorescence 635 nm; higher = more signal.
For test [17], the target named is Epidermal growth factor receptor (Homo sapiens) (UniProt P00533). Briefly: EGFR binders on small-molecule microarrays, primary screen, biochemical, small-molecule microarray, 635 nm fluorescence (AID 1104).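 Note: score merges 667 nm emission intensity with spot signal to noise over triplicate slides.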 To be noted: EGFR binding, higher = more signal.
Test [18] deals with Follistatin-related protein 3 (Homo sapiens) (UniProt O95633). Briefly: FSTL3 binders on small-molecule microarrays, primary screen, biochemical, small-molecule microarray, 635 nm fluorescence (AID 1105).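 Note: score merges emission near 667 nm and signal to noise per printed spot across three slides.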 To be noted: FSTL3 binding, higher = more signal.
Test [19] deals with Dickkopf-related protein 1 (Homo sapiens) (UniProt O94907). Nature of the test: DKK1 binders on small-molecule microarrays, primary screen, biochemical, small-molecule microarray, 635 nm fluorescence scan (AID 1106).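 Note: score merges emission near 667 nm with signal to noise over three replicate slides.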 The following applies: DKK1 binding, higher = more signal.
The test system of test [20] is Inhibin beta A chain (activin A). Nature of the test: INHBA (activin A) binders on microarrays, primary screen, biochemical, small-molecule microarray, 635 nm fluorescence scan (AID 1107).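 Note: mouse activin A protein probed at 4.33 µg/mL on printed slides; score merges bound-protein fluorescence near 667 nm with spot signal-to-noise.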 To be noted: small-molecule microarray binding, higher = more signal.

Chain of Epidermal growth factor receptor (Homo sapiens) (P00533 whole entry, looked up): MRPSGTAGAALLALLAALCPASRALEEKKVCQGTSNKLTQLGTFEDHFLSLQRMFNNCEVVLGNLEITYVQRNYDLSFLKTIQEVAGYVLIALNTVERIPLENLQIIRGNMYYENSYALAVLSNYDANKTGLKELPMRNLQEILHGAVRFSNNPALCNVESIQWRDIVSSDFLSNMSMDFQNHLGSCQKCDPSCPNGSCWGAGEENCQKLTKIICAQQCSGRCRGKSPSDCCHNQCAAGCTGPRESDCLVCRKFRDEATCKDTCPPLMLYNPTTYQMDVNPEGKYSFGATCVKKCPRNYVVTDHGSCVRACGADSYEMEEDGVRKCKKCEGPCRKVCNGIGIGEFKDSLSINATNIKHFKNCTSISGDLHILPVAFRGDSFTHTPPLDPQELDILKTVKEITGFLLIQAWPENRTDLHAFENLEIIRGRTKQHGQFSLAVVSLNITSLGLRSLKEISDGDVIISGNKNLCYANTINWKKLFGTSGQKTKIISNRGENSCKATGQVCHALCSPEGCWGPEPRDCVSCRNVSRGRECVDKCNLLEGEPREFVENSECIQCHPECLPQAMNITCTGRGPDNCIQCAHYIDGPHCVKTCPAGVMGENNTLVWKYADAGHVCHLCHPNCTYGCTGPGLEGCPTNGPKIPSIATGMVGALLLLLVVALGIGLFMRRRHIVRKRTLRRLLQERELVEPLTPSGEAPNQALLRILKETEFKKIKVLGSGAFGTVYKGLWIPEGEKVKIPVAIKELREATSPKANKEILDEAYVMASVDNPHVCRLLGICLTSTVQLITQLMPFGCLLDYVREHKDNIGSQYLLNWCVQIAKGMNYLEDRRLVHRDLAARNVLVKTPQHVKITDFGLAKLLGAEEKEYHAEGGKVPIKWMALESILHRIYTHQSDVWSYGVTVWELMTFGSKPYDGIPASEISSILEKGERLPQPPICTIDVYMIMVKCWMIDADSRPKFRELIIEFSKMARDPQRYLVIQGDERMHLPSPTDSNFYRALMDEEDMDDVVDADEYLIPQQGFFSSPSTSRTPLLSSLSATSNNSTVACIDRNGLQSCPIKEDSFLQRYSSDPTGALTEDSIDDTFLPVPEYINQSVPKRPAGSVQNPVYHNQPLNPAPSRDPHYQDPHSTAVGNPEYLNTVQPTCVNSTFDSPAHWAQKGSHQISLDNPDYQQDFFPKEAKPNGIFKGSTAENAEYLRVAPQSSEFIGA
Chain of Torsin-1A-interacting protein 2 (Homo sapiens) (Q8NFQ8 whole entry, looked up): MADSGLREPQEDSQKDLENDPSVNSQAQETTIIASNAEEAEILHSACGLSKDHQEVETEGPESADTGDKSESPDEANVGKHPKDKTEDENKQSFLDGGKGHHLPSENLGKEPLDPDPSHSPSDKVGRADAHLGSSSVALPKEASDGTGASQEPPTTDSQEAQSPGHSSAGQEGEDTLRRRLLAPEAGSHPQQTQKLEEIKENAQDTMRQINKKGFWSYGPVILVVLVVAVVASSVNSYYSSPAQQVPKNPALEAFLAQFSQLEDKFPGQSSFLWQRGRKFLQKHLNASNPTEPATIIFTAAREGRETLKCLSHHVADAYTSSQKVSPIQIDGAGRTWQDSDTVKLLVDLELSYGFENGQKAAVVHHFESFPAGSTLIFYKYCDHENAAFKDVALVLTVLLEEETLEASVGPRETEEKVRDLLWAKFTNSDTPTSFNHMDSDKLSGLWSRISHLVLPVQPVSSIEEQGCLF
Chain of Neurogenic locus notch homolog protein 3 (Homo sapiens) (Q9UM47 whole entry, looked up): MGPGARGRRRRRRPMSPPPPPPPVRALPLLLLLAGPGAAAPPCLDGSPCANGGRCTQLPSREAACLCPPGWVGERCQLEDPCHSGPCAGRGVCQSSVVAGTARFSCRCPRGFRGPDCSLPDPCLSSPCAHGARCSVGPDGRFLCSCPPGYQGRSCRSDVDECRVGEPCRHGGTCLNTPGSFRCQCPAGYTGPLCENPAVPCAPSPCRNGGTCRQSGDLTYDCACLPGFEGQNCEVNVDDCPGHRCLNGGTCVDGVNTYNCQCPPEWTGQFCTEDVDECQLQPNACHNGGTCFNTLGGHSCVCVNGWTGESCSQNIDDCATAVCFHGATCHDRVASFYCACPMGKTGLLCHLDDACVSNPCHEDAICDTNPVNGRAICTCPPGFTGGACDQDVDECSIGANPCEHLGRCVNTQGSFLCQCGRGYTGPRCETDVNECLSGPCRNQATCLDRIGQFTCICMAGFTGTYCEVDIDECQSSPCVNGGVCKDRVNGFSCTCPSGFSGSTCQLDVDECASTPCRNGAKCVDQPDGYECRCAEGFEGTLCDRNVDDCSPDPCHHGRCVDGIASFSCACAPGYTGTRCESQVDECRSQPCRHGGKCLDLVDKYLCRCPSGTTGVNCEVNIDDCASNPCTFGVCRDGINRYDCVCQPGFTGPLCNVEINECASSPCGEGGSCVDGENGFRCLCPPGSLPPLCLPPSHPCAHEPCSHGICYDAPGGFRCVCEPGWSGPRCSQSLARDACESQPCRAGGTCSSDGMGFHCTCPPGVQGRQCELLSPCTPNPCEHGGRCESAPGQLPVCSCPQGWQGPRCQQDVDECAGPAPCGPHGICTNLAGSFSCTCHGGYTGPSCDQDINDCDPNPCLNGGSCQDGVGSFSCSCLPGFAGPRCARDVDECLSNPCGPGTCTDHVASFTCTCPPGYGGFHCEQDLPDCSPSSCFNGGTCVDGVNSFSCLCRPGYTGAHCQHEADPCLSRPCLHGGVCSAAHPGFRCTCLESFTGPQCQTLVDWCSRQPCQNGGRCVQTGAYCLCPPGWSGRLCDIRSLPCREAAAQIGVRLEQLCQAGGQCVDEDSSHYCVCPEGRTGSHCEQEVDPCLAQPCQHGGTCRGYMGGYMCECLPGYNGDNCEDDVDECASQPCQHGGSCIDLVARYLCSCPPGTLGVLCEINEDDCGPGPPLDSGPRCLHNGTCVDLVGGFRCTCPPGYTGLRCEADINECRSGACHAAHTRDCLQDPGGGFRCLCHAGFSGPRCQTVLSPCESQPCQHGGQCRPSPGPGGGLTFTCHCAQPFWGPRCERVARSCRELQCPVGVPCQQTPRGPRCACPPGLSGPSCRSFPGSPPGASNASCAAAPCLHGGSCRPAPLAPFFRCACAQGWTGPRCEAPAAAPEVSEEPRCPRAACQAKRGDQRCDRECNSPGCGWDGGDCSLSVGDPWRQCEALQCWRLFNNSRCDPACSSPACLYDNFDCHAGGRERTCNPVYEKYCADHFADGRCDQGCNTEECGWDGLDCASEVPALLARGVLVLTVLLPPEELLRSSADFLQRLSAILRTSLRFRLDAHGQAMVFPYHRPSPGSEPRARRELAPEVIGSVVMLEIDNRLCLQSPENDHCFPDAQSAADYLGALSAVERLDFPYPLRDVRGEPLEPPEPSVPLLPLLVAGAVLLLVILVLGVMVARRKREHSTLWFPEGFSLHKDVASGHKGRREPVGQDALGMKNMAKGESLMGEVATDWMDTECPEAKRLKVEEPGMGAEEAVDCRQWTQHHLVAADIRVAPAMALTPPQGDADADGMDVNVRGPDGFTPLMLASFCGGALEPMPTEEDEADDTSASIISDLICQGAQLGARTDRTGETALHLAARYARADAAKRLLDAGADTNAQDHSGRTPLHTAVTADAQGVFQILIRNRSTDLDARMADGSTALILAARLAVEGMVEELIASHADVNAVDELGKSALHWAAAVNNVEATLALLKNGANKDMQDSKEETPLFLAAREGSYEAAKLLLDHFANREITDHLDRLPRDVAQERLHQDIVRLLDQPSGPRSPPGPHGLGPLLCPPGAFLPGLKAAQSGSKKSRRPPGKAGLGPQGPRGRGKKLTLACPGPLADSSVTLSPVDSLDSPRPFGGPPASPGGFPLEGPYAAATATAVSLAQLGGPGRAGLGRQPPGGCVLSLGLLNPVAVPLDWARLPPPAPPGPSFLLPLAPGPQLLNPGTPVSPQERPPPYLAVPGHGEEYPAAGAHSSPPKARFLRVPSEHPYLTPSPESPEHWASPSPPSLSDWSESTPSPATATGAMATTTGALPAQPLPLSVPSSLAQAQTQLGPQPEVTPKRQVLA
Chain of Follistatin-related protein 3 (Homo sapiens) (O95633 whole entry, looked up): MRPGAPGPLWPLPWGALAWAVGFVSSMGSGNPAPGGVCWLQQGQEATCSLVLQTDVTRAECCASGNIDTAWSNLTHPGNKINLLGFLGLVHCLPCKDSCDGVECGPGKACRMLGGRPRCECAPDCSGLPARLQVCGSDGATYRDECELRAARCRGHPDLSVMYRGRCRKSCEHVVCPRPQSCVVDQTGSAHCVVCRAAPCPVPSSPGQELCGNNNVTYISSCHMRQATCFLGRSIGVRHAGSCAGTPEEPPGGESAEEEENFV
Chain of Fibroblast growth factor 10 (Homo sapiens) (O15520 whole entry, looked up): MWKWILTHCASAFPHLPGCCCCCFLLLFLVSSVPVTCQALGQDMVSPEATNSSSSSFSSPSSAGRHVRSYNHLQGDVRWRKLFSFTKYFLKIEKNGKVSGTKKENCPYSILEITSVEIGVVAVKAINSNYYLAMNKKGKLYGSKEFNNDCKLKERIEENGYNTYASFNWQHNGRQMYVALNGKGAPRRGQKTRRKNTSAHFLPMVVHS
Chain of Dickkopf-related protein 1 (Homo sapiens) (O94907 whole entry, looked up): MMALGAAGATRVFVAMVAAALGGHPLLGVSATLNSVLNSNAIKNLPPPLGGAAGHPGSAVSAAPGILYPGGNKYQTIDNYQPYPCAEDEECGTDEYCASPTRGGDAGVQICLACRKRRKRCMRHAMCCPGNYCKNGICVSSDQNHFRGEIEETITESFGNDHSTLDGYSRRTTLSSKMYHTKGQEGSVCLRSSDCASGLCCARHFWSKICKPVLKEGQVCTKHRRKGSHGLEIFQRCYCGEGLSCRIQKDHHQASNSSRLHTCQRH

For the compound `CO[C@H]1O[C@H](CO)[C@@H](OC(=O)Nc2ccc(C#N)cc2)[C@H](OC(=O)c2cc3ccccc3[nH]2)[C@H]1OC(=O)c1cc2ccccc2[nH]1`, the composite z-score in [1] was 1.3; in [5], 1.77; in test [7], 0.0261; in test [8], 1.02; in test [9], 0.695; in test [10] it was -0.0238. The composite z-score in test [11] was found to be 1.19; in test [12] it was 0.149; in test [13], 0.19; in test [15] it was 0.747; in test [16], 1.16; in test [17] it was 0.119. For the same compound, the composite z-score was determined as 0.588 in [18], 0.295 in [19] and 0.354 in [20]. The z-score in test [2] was -2.49 (inactive); in [3], -1.17 (inactive); in [4], 0.507 (inactive); in [6] it was 3.01 (inactive); in test [14], -0.561 (inactive).
In the case of `CN(C)CCCNC(=O)[C@@H]1c2ccccc2C(=O)N(Cc2ccccc2)[C@H]1c1ccc(CO)cc1`, the composite z-score is 0.0881 in [1]; 0.282 in test [5]; 0.555 in test [7]; -0.848 in test [8]; -1.21 in test [9]; 0.259 in test [10]. Further, the composite z-score in test [11] was 0.0072; in [12], 0.189; in [13] it was 0.341; in [15] it was -0.952; in [16] it was -0.383; in [17], -0.254. The values for the composite z-score in test [18], in test [19] and in test [20] were 0.433, -0.354 and 1.33, respectively. For the same compound, the z-score was 0.115 (inactive) in test [2]; -0.699 (inactive) in test [3]; -0.848 (inactive) in [4]; 0.442 (inactive) in test [6]; -0.00771 (inactive) in test [14].
`CC(=O)OC[C@H]1O[C@H](CCON=C[C@@H](C)[C@H](OCc2ccccc2)C(C)C)C=C[C@@H]1OC(C)=O`: the composite z-score in test [1] is 1.12; in test [5], -0.169; in [7], -0.138; in test [8], 0.559; in [9], 0.226; in test [10] it was -0.0093. Besides, the composite z-score is 0.343 in test [11]; -0.36 in test [12]; -0.743 in [13]; 0.2 in test [15]; 0.608 in test [16]; 0.365 in test [17]. Moreover, the values for the composite z-score in test [18], in test [19] and in test [20] were 0.274, 0.564 and -0.0819, respectively. In addition, the z-score was -0.283 (inactive) in test [2]; -0.205 (inactive) in [3]; -0.3 (inactive) in test [4]; -0.608 (inactive) in [6]; 0.244 (inactive) in test [14].
As for `Cn1cccc1C(O)C1C=CC2C(=O)NC(=O)C2N1Nc1ccccn1` (stereo not given), the composite z-score in test [1] was 0.408; in test [5], -0.503; in test [7], -0.19; in [8], -0.0645; in [9], -0.929; in test [10] it was 0.0865. For the same compound, the composite z-score in test [11] was 0.71; in test [12], 0.0275; in test [13], 0.0176; in test [15], -0.121; in test [16], -0.0788; in test [17], 0.459. For the same compound, the composite z-score in [18] came to 0.533; in [19], 0.133; in [20] it was 1.49. Also, the z-score in test [2] was 0.0886 (inactive); in [3], 1.23 (inactive); in test [4], 0.0533 (inactive); in test [6], -0.975 (inactive); in test [14], 1.36 (inactive).
On to `O[C@@H](Cc1ccccc1)[C@H]1C2C=CCCC(c3ccccc3)=C2CN1Cc1cccc(Cl)c1` (stereo not given in full), for which the composite z-score in [1] was 1.44; in test [5] it was 1.73; in test [7], -0.106; in test [8] it was 0.96; in [9], 1.12; in test [10], -0.0549. The composite z-score in test [11] was 0.0167; in test [12], -0.0232; in [13], 0.7; in test [15] it was 0.653; in test [16], 0.913; in [17], 0.21. Also, the composite z-score in [18] is 0.847; in test [19], 0.473; in test [20], 0.264. Also, the z-score in test [2] was -0.122 (inactive); in test [3] it was -3.65 (inactive); in [4], -1.09 (inactive); in [6], 2.78 (inactive); in test [14], -0.205 (inactive).
